# In the library only some 7.4% were active in any assay of this set; here they are far more common.
# HEK293 viab: cell viability loss counter-screen; HEK-293-SNCA-luc viability, GF-AFC fluorescence, 24 h; 0.12% of 150,000 active; Potency, µM (titrated, usually from 57.1 µM), without a hit: at the top dose activity change, negative = cytotoxicity, usual class: cytotoxic;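 also: 0% = DMSO-treated cells and -100% = medium-only wells without cells; nearly all actives have a fitted effect of over 30% in size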
#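 Cytotoxicity counterscreen: after 24 h compound treatment of genome-edited SNCA-luciferase HEK-293 cells, live-cell protease substrate GF-AFC read by fluorescence after 30 min; activity scaled between DMSO (0%) and medium-only (-100%), curves Hill-fitted.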
# FLuc inh: Photinus pyralis luciferase inhibition; P08659; purified P. pyralis luciferase, luminescence, biochemical; Potency, µM (doses to about 115 µM), usual class: inhibitors; 2.5% of 76,000 active; AID 1347043; also: nearly all actives have a fitted effect of over 65% in size
# Target sequence (P08659 whole entry, looked up): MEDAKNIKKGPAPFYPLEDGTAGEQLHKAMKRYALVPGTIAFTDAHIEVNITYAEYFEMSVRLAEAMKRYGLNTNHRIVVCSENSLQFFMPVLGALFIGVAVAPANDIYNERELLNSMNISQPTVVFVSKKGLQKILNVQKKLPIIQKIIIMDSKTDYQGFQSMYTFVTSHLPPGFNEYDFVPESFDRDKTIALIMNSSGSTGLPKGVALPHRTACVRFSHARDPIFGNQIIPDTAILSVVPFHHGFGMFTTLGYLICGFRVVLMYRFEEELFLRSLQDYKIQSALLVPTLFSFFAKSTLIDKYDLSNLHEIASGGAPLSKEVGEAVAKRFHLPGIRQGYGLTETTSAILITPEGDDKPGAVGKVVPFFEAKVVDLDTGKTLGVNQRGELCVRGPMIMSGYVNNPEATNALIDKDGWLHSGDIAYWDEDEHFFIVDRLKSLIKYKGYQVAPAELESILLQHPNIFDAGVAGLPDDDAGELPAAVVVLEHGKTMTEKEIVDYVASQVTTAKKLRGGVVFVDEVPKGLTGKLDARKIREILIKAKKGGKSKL
#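 Purified 10nM P. pyralis luciferase with 10uM D-luciferin and 10uM ATP in 50mM Tris acetate pH 7.5, 10mM Mg acetate, 0.01% Tween-20, 0.05% BSA. qHTS titration; luminescence read by CCD imager.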
# HEK293 tox: kills HEK 293 cells; HEK 293 viability, ATP luminescence (CellTiter-Glo), 48-72 h; Potency, µM (titrated, usually from 115 µM), for inactives: top-dose activity change, negative = cytotoxicity, actives largely listed as inhibitors; 6.6% of 94,000 active; also: nearly all actives have a fitted effect of over 60% in size
#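 qHTS cytotoxicity; HEK 293, 250 cells/well; compound pinned; 48 or 72 hr, 37 degree Celsius, 5% CO2, 95% humidity; CellTiter-Glo, 10 min RT; luminescence (ATP).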
# SNCA expr inhib: inhibitors of alpha-synuclein (SNCA) gene expression; 0.17% of 140,000 active; AID 1671194; Potency, µM (top dose mostly 57.2 µM), for the others: at the top dose activity change, negative = inhibition, most hits filed as inhibitors; HEK-293 SNCA-luciferase knock-in, luminescence, 24 h;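 also: plate controls were DMSO cells for no effect and cell-free wells for full effect; nearly all actives have a fitted effect of over 45% in size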
# hNpr1 antagonist: antagonists of human natriuretic peptide receptor Npr1; P16066; HEK293 hNpr1 GloSensor cGMP, ANP-stimulated luminescence; Potency, µM (doses to about 46.3 µM), for the others: at the highest dose activity change, negative = inhibition, most hits filed as inhibitors; 1.6% of 76,000 active; AID 1347048; calls by dose curve; also: nearly all actives have a fitted effect of over 60% in size
#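 Compound pre-incubated 30 min at room temperature on GloSensor-loaded HEK293 cells stably carrying hNpr1 and the pGS-40F cGMP biosensor. Stimulation uses hNppA at 0.1 nM final; luminescence is taken at baseline and 20 min post-agonist.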
# NIH3T3 tox: cytotoxic compounds in NIH 3T3 cells; Potency, µM (titrated, usually from 96.7 µM), for the others: at the highest dose activity change, negative = cytotoxicity, actives largely listed as inhibitors; 4.3% of 94,000 active; NIH 3T3 viability, CellTiter-Glo ATP luminescence, 48-72 h; also: nearly all actives have a fitted effect of over 55% in size
#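 Viability of NIH 3T3 cells after 48 or 72 hr compound treatment at 37 °C was assessed by CellTiter-Glo, with luminescence imaged following a 10 min room-temperature step.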
# Starred values were filed as active, the others as inactive; i = inactive; u = inconclusive; x = not tested or not shown; [ ] = remark or other dose. Unless noted, calls follow the shape of the dose curve; as a rule, active = well fitted curve in the direction sought with a large enough effect; inconclusive = small, poorly fitted or top-dose-only effect, or another doubt; inactive = no such curve, though single readings can be large; an effect the other way counts as inactive or inconclusive. Unless noted, % is scaled to controls: 0 for no effect and ±100 for the full control effect; potency is read from the fitted curve at half-maximal effect.
SMILES,HEK293 viab,FLuc inh,HEK293 tox,SNCA expr inhib,hNpr1 antagonist,NIH3T3 tox
Cc1noc(-c2ccc(OC3CN(C(=O)c4sccc4C)C3)cc2)n1,-2%,i,u,-5%,u,u
Cc1ccc(S(=O)(=O)N[C@H]2C[C@@H](c3nc(-c4ccccc4)no3)N(C)C2)cc1,-13%[87.6 µM],u,u,48%[87.6 µM],1%[70.6 µM],-28%[174 µM]
O=C(c1ccco1)N1CCCN(c2cc(-c3ccc(Br)cc3)[nH]n2)CC1,-11%,u,u,44%,u,u
CC1(c2cccnc2)N(CC2CC2)C(=O)OC12CCN(C(=O)c1cccc(O)c1)CC2 (stereo not given),-1%[87.6 µM],i,i,1%[87.6 µM],-1%[70.6 µM],35µM*
N#Cc1cccc(CN2CCc3nc(C(=O)Nc4cccc(C(F)(F)F)c4)oc3CC2)c1,-22%,u,u,u,11µM*,u
CC1=C[C@@H](CNCc2cccnc2)[C@H](C(C)C)C[C@H]1Cc1nnc(-c2ccc([N+](=O)[O-])cc2)o1,u,i,11µM*,u,u,32µM*
Cc1ccc(-c2cc3c(=O)n(CCNC(=O)c4ccc5ccccc5n4)ccn3n2)cc1C,-3%,u,i,67%,-4%,i
CC(C)CNC(=O)N1CCC(CCOc2ccc(F)cc2)C1 (stereo not given),-3%,i,u,-27%,-25%,u
Cc1cccc(OCC(=O)NCc2nnc3ccc(-c4ccc(F)cc4)nn23)c1,-7%,i,-5%,-10%,-4%,-26%
Cc1ccccc1Cn1cc(-c2ccncc2)cc1C(=O)Nc1ccc2c(c1)OCO2,u,u,35µM*,38%,-16%,u
CCn1cc(-c2ccc(Cl)cc2)cc1C(=O)NCC(=O)OC,4%,40µM*,-33%,9%,2%,u
CC(C)NC(=O)C1CCc2nnc(CNC(=O)Nc3cccnc3)n21 (stereo not given),-2%,x,i,20%,x,i
O=C(CCc1c[nH]c2ccccc12)NC1CCCc2c1[nH]c1ccc(F)cc21 (stereo not given),-18%,i,u,-12%,3%,40µM*
COc1cccc(N2C(=O)NC(=NC3CCCC3)C23CCN(CC2CCCCC2)C3)c1 (stereo not given),u,x,u,u,x,32µM*
O=C(NCCCc1ccccc1)c1n[nH]c2c1CN(C(=O)c1c(F)cccc1F)CC2,0%,i,18µM*,0%,0%,u
CC(C)NC(=O)c1ccc(NC(=O)N2CCCCc3ccccc32)cc1,-7%,x,x,-3%,x,x
O=C(c1ccncc1)N1CCCC(CCc2ccc(F)cc2)C1 (stereo not given),10%,i,40µM*,-7%,u,u
COc1cccc(-c2nc(N3CCOCC3)cc3c2CN(C)C3=O)c1,0%[87.6 µM],i,u,19%[87.6 µM],4%[70.6 µM],16µM*
CCn1cc(-c2ccc(Cl)cc2)cc1C(=O)NCCN1CCOCC1,u,i,u,3%,0%,u
O=C(NCCn1cccc1-c1nc(-c2ccc3c(c2)OCO3)no1)c1ccc(Cl)s1,u,u,u,59%,-17%,u
Fc1ccc(-c2cc(CC3(NCc4ccco4)COC3)no2)cc1,3%[87.6 µM],i,89µM*,-3%[87.6 µM],-15%[70.6 µM],u
OC1(CN2CCN(c3ccc(F)c(Cl)c3)CC2)CCCNC1 (stereo not given),1%,i,79µM*,-16%,3%,u
Cc1ccc(Nc2ccnc(N3CCC(C(=O)NC4CCCC4)CC3)n2)cc1,0%[12.5 µM],x,45µM*,-2%,x,35µM*
CCc1nc2c(c(-c3ccc(Cl)cc3)n1)CN([S+](=O)([O-])c1ccc(C)cc1)CC2,-6%,i,i,-6%,3%,3%
O=C(Nc1cccc2ccccc12)O[C@@H]1CO[C@H]2[C@@H]1OC[C@@H]2NCC1CCCCC1,-28%[87.6 µM],i,45µM*,u,-22%[70.6 µM],u
